Assay results taken from PubChem BioAssay.
Inconclusive results are not listed. Activity calls are given as the source filed them. Cut-off read from the data, not from the text of the source, unless noted: active = parasite load remaining mostly below about 12% (no sharp cut-off); inactive = mostly above about 10%.

Legend:
[1] = biological target: ATP-dependent translocase ABCB1 (Homo sapiens) (UniProt P08183); assay: P-glycoprotein substrate transport blockade – cell-based (AID 377; in the data active = fluorescence slope change above about 50%); settings: MDR1-expressing cells, fluorescent substrate accumulation slope; stronger effect = higher value; concentration not given here
[2] = compounds altering viability of human ES cells (AID 493140; call rule not given here;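 note: cells exposed to compounds for four days before counting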); settings: human embryonic stem cell survival screen; stronger effect = higher value
[3] = P. berghei load reduction in hepatocytes – cell-based, HepG2, luciferase luminescence, HepG2 viability, primary screen (AID 624349);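 note: 100% = mean of DMSO negative control wells on the same plate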; settings: P. berghei liver stage in HepG2, luciferase luminescence, concentration not given here; parasite load remaining: stronger effect = lower value; viability: measured here: HepG2 viability without parasites

Chain of ATP-dependent translocase ABCB1 (Homo sapiens) (P08183 whole entry, looked up): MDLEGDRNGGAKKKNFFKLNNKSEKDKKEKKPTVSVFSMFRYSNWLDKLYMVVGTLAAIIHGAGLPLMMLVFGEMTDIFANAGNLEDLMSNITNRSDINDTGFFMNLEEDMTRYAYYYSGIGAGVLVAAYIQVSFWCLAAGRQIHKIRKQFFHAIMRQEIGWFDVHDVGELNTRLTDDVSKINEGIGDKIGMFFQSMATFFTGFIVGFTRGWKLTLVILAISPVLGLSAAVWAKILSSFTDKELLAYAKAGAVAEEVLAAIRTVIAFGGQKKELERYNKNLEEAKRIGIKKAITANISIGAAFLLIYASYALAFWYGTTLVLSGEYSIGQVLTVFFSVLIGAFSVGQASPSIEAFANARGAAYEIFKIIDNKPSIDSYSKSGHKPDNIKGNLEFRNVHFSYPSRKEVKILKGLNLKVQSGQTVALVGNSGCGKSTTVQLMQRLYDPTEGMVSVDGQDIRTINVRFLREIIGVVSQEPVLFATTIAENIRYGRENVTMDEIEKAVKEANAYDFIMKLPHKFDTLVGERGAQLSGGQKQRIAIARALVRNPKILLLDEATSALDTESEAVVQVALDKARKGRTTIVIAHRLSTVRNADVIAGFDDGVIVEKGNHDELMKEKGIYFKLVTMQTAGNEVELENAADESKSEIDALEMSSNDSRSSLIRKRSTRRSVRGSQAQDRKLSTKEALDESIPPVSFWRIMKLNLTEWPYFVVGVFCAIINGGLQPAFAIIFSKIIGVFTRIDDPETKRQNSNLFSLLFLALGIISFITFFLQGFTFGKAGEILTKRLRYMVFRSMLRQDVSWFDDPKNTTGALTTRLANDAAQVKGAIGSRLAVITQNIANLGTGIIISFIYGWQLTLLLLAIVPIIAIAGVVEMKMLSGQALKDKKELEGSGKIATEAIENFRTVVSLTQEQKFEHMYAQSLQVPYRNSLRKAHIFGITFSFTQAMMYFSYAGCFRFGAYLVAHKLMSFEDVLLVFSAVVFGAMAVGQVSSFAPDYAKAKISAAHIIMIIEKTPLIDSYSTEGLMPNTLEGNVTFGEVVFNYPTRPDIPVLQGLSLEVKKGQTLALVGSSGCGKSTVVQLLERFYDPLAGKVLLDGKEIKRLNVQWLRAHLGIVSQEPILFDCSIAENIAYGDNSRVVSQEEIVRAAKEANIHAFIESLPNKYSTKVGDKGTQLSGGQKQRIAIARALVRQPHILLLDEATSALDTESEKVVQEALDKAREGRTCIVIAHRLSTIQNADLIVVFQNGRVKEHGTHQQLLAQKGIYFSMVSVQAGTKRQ

Compound | fluorescence slope change [1] | survival [2] | parasite load remaining [3] | viability [3]
O=S(=O)(O)CCN1CCN(CCO)CC1 | 26.7% (inactive) | – | – | –
COC1CC(O[C@H]2[C@H](C)[C@@H](OC3OC(C)CC(N(C)C)C3O)[C@@H](C)C[C@]3(CO3)C(=O)[C@H](C)[C@@H](O)[C@@H](C)[C@@H](C)OC(=O)[C@@H]2C)OC(C)C1O (stereo not given in full) | 96.5% (active) | 26.4 (inactive) | 84.7% (inactive) | 90.7%
NCC[C@H](O)C(=O)NC1CC(N)C(OC2OC(CN)C(O)C(O)C2O)C(O)C1OC1OC(CO)C(O)C(N)C1O (stereo not given in full) | 13.3% (inactive) | 1.75 (inactive) | 68.1% (inactive) | 76.6%
Cc1nc(-c2ccccc2)c(-c2ccncc2)o1 | – | – | 46.9% (inactive) | 64.2%
C[C@H]1[C@H](C)CC[C@]2(C(=O)O)CC[C@]3(C)C(=CCC4[C@@]5(C)CC[C@H](O)C(C)(C)[C@@H]5CC[C@]43C)[C@H]12 (stereo not given in full) | – | 11.2 (inactive) | 107% (inactive) | 92.7%
O=C(N[C@H](CO)[C@@H](O)c1ccc([N+](=O)[O-])cc1)C(Cl)Cl | – | 26.4 (inactive) | 100% (inactive) | 91.7%
O=C1O[C@H](C(O)CO)[C@H](O)C1O (stereo not given in full) | – | 4.42 (inactive) | 68.2% (inactive) | 76.1%
CC[C@@H]1OC(=O)[C@H](C)[C@H](O[C@H]2C[C@@](C)(OC)[C@@H](O)[C@H](C)O2)[C@@H](C)[C@@H](O[C@@H]2O[C@H](C)C[C@H](N(C)C)[C@H]2O)C(C)(O)C[C@@H](C)[C@@H]2NC(COCCOC)OC([C@H]2C)[C@]1(C)O (stereo not given in full) | – | 4.33 (inactive) | 84.5% (inactive) | 77.5%
O=C1C(C2=C3C(=Nc4ccccc43)/C(=C\c3ccc(O)cc3)C2=O)=C2C(=Nc3ccccc32)/C1=C\c1ccc(O)cc1 | – | – | 52% (inactive) | 71.2%
C=C1CC[C@@H](O)C/C1=C/C=C1\CCC[C@]2(C)[C@@H]([C@H](C)/C=C/[C@@H](C)C(C)C)CC[C@@H]12 | – | 8.25 (inactive) | 66.4% (inactive) | 88.3%
CC(C)(CO)[C@H](O)C(=O)NCCC(=O)O | – | 19.5 (inactive) | 85.1% (inactive) | 77.3%
C=CC1=C(C(=O)O)N2C(=O)[C@@H](NC(=O)/C(=N/OCC(=O)O)c3csc(N)n3)[C@H]2SC1 (stereo in doubt) | – | 5.58 (inactive) | 92.8% (inactive) | 73.2%
COC(=O)C1=CO[C@@H](C)[C@@H]2CN3CCc4c([nH]c5ccccc45)C3C[C@H]12 (stereo not given in full) | – | 5.92 (inactive) | 62.4% (inactive) | 77.2%
C=C1CC[C@@H](O)C/C1=C/C=C1\CCC[C@]2(C)[C@@H]([C@H](C)CCCC(C)C)CC[C@@H]12 | – | 15.8 (inactive) | 79.3% (inactive) | 76%
CN=C(NC#N)NCCSCC1N=CN=C1C (stereo not given) | – | 16.7 (inactive) | 100% (inactive) | 88.8%
COc1cc(OC)c2c(c1Cl)O[C@]1(C2=O)C(OC)CC(=O)C[C@H]1C (stereo not given in full) | – | 13.2 (inactive) | 83.9% (inactive) | 93.9%
CC(C)(CS)C(=O)N1CCC[C@@H]1C(=O)O | – | 8.75 (inactive) | 94.4% (inactive) | 94.8%
CC(C)CC(=O)NC(C(=O)N[C@H](C(=O)NC(CC(C)C)[C@@H](O)CC(=O)N[C@@H](C)C(=O)NC(CC(C)C)[C@@H](O)CC(=O)O)C(C)C)C(C)C (stereo not given in full) | – | 5.42 (inactive) | 67.7% (inactive) | 80.5%
Nc1c2ccccc2nc2c(O)cccc12 | – | 5.5 (inactive) | 80.8% (inactive) | 77.4%
CC(=O)O[C@H]1C(=O)[C@@]2(C)[C@H](O)C[C@@H]3OC[C@]3(OC(C)=O)[C@@H]2[C@@H](OC(=O)c2ccccc2)[C@@]2(O)C[C@@H](OC(=O)[C@@H](O)[C@H](NC(=O)c3ccccc3)c3ccccc3)C(C)=C1C2(C)C | – | 5 (inactive) | 172% (inactive) | 89.6%
CC[C@H]1OC(=O)[C@H](C)[C@@H](O[C@H]2C[C@@](C)(OC)[C@@H](O)[C@H](C)O2)[C@H](C)[C@@H](O[C@H]2O[C@H](C)C[C@H](N(C)C)[C@H]2O)[C@](C)(O)C[C@@H](C)C(=O)[C@H](C)[C@@H](O)[C@]1(C)O | – | 35.4 (inactive) | 97.5% (inactive) | 81.9%
C[C@]12CCC(=O)C[C@H]1CC(=O)[C@@H]1[C@@H]2CC(=O)[C@]2(C)CCC[C@@H]12 (tested in a mixture with another compound) | – | 19.5 (inactive) | 107% (inactive) | 86.8%
CC(=O)NC1[C@@H](O)OC(CO)[C@@H](O)[C@H]1O[C@H](C)C(=O)O (stereo not given in full) | – | 11.5 (inactive) | 82.1% (inactive) | 76.2%

Compound | fluorescence slope change [1] | survival [2] | parasite load remaining [3] | viability [3]
CN1[C@@H]2CC[C@H]1CC(OC(=O)[C@@H](CO)c1ccccc1)C2 (stereo not given in full) | – | 13.1 (inactive) | 111% (inactive) | 89%
CC(C)(O/N=C(/C(=O)N[C@@H]1C(=O)N2C(C(=O)[O-])=C(C[n+]3ccccc3)CS[C@H]12)c1csc(N)n1)C(=O)O | – | 5.92 (inactive) | 88.2% (inactive) | 82.6%
CS(=O)(=O)c1ccc(-c2nc(-c3ccc(F)cc3)c(-c3ccncc3)[nH]2)cc1 | – | 113 (inactive) | 28.7% (inactive) | 88.5%
CC(=O)NC(CC(=O)O)C(=O)O (stereo not given) | – | 11.8 (inactive) | 89% (inactive) | 77%
CCOC(=O)Oc1c(OC)cc(C(=O)OC2CC3CN4CCc5c([nH]c6cc(OC)ccc56)C4CC3C(C(=O)OC)C2OC)cc1OC (stereo not given) | – | 6.25 (inactive) | 55.8% (inactive) | 77.6%
CC1Cc2ccccc2N1NC(=O)c1ccc(Cl)c(S(N)=O)c1 (stereo not given) | – | 17.1 (inactive) | 50.9% (inactive) | 94.8%
Cc1cc2ncc(-c3ccccc3)nc2cc1C | – | 100 (inactive) | 40.3% (inactive) | 74.4%
CCOC(=O)[C@@H](CCc1ccccc1)NC(C)C(=O)N1CCC[C@@H]1C(=O)O (stereo not given in full) | – | 25.8 (inactive) | 94.8% (inactive) | 91.7%
CC[C@H]1CN2CCc3cc(OC)c(OC)cc3[C@@H]2C[C@@H]1CC1NCCc2cc(OC)c(OC)cc21 (stereo not given in full) | – | 0.25 (inactive) | 2.62% (inactive) | 61.4%
O=C(O)c1ccc2c3c1cccc3c(=O)n1c3ccccc3nc21 | – | – | 44% (inactive) | 75.2%
Cc1c(C)c2c(c(C)c1O)CC[C@](C)(CCC[C@@H](C)CCC[C@@H](C)CCCC(C)C)O2 | – | 5.83 (inactive) | 52.8% (inactive) | 78.5%
C1CCN2C[C@H]3C[C@@H](CN4CCCC[C@@H]34)[C@H]2C1 | – | 10 (inactive) | 73.9% (inactive) | 72.2%
Nc1nc2ncc(CNc3ccc(C(=O)N[C@H](CCC(=O)O)C(=O)O)cc3)nc2c(=O)[nH]1 | – | 11.4 (inactive) | 51.4% (inactive) | 76.8%
CCCCc1c(-c2ccc(O)cc2)[nH]c2nccnc12 | – | – | 46.4% (inactive) | 112%
CN(C)CC/C=C1/c2ccccc2CSc2ccccc21 | – | 3.75 (inactive) | 68.1% (inactive) | 76.6%
COC1CC(O[C@@H]2[C@H](C)[C@H](OC3OC(C)CC(N(C)C)C3OC(C)=O)[C@H](C)CC3(CO3)C(=O)[C@@H](C)C(OC(C)=O)[C@H](C)[C@H](C)OC(=O)[C@@H]2C)OC(C)C1OC(C)=O (stereo not given in full) | – | 27.8 (inactive) | 86.6% (inactive) | 90.9%
CCN(CC)CCNC(=O)c1c(C)[nH]c(/C=C2\C(=O)Nc3ccc(Cl)cc32)c1C | – | – | 49.7% (inactive) | 69.1%
CN1CCC23c4ccccc4NC1C21CCN(C)C3Nc2ccccc21 | – | 4.92 (inactive) | 79.4% (inactive) | 76.7%
NCC1OC(COC[C@@H]2C(O)[C@H](OC3C(O)C(N)CC(N)C3OC3OC(CN)C(O)C(O)C3N)O[C@@H]2CO)C(N)C(O)C1O (stereo not given in full) | – | 12.3 (inactive) | 91.3% (inactive) | 89.7%
O=c1[nH]c(=O)n([C@H]2CC(O)[C@@H](CO)O2)cc1I (stereo not given in full) | – | 6.25 (inactive) | 130% (inactive) | 96.5%
Nc1nc(O)c(C2=C3C(=Nc4ccccc43)C(=O)NCC2)[nH]1 | – | – | 45.8% (inactive) | 99.9%
CC(=O)NC1SCCC1=O (stereo not given) | – | – | 139% (inactive) | 87.1%
CC[C@@H](CO)Nc1nc(NCc2ccc(-c3ccccn3)cc2)c2ncn(C(C)C)c2n1 | – | – | 181% (inactive) | 75.3%
